Test results from article PMC4336329 (PLoS ONE, 2015).
Screen size: about 310,000 compounds; about 14,000 (4.5%) showed an effect of 50% or more. The effect is printed as a negative number. The full list was thinned out, with strong results kept by preference.

These compounds were tested against human ether-à-go-go-related gene (hERG) potassium channel (human, UniProt Q12809) (assay: primary screen, population patch clamp on CHO cells stably expressing hERG; higher = less effect of the substance).
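Further: peak tail current of the secondary pulse compared with the same well before compound.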

Sequence of human ether-à-go-go-related gene (hERG) potassium channel (Q12809 whole entry, looked up): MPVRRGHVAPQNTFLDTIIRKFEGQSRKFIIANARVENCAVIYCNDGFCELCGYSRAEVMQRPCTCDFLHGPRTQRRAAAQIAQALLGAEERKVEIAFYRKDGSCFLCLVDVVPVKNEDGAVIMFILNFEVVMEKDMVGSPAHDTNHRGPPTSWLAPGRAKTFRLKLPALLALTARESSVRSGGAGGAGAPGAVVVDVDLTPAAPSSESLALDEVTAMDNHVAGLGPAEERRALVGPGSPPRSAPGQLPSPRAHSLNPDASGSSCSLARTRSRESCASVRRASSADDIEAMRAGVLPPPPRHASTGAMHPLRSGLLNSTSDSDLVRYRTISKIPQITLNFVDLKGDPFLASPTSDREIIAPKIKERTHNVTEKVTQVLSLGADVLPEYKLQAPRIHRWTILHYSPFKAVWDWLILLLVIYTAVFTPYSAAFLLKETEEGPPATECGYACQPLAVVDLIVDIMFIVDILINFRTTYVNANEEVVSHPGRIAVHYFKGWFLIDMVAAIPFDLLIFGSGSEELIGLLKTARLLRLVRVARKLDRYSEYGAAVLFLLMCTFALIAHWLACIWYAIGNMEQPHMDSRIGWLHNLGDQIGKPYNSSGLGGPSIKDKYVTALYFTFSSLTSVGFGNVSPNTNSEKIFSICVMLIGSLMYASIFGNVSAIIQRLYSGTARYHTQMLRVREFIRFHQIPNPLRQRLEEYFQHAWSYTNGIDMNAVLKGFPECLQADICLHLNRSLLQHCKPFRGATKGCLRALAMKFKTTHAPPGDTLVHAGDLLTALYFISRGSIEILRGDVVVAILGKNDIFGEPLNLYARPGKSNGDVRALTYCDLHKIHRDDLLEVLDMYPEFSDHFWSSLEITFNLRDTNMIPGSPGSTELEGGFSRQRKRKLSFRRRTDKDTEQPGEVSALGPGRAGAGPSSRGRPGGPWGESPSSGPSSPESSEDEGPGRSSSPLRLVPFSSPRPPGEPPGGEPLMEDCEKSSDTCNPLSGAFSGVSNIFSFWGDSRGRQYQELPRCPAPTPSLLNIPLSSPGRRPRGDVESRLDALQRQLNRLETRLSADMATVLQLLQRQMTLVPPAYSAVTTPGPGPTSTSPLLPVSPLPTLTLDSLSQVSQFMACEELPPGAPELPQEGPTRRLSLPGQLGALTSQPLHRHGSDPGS

| Compound | hERG current change (%, negative = inhibition) at 10uM |
| --- | --- |
| Cc1ccc(N(CC(=O)NC2CCCCC2)S(=O)(=O)c2cccs2)cc1 | 5.9% |
| CN(C)c1ccc(Sc2nnc(NC(=O)Nc3ccc(Cl)cc3Cl)s2)cc1 | 12.2% |
| CC(=O)Nc1cccc(OCC(=O)NS(=O)(=O)c2ccc(C)cc2)c1 | 1.18% |
| O=C(COC(=O)c1cccc(S(=O)(=O)N2CCOCC2)c1)Nc1ccc(Cl)cn1 | -61.1% |
| C=C(C)CNC(=S)N/N=C1\CCCCc2ccccc21 | -60.3% |
| CCOC(=O)Cn1c(=O)n(CC(=O)OCC)c2ccccc21 | 12.3% |
| Cc1csc2ncnc(NC3CCN(Cc4ccccc4)CC3)c12 | -65.5% |
| O=C(NC1CCN(Cc2ccccc2)CC1)C1COc2ccccc2O1 (stereo not drawn) | -57.5% |
| O=C(Nc1ccc(SC(F)F)cc1)c1ccc2nccnc2c1 | -17.1% |
| CC(=O)Nc1ccc(NC(=O)C(C)N(C)CC(=O)Nc2ccccc2Br)cc1 (stereo not drawn) | 8.29% |
| OC[C@H]1O[C@@H](n2cnc3c(NC4CCCC4)ncnc32)[C@H](O)[C@@H]1O | 10.4% |
| CCc1cc2c(Nc3ccc(O)cc3)nc(C)nc2s1.Cl | 8.46% |
| O=C(c1ccco1)N1N=C(c2ccc(Br)cc2)CC1c1ccco1 (stereo not drawn) | 18.5% |
| CC(C)CN(C(=O)CSc1nnnn1C)C1CCS(=O)(=O)C1 (stereo not drawn) | 26% |
| COc1cccc(CC2(CO)CCN(Cc3cn(C)nc3C)CC2)c1 | 18.3% |
| Cc1cc(C(=O)NNC(=O)c2ccc(Cl)cc2)c2ccccc2n1 | 0.225% |
| O=C(O)C(=O)O.c1ccc(-c2ccccc2OCCCN2CCCCCC2)cc1 | -80.1% |
| Cc1ccccc1NC(=O)CSc1n[nH]c(-c2ccco2)n1 | 10.1% |
| COC(=O)c1ccc(N2CCN(C)CC2)c(NC(=O)c2ccc(Br)o2)c1 | -55.8% |
| CCCCCN(C(=O)CCC(=O)OCC(=O)NCc1cccc(OC)c1)c1c(N)n(CCCC)c(=O)[nH]c1=O | -0.375% |
| COc1ccc(-c2noc(=O)n2Cc2ccccc2Cl)cc1 | -8.73% |

| Compound | hERG current change (%, negative = inhibition) at 10uM |
| --- | --- |
| CCN1CCN(CC(O)COCc2cc(OC)c(OC)c(OC)c2)CC1.Cl (stereo not drawn) | 22.2% |
| O=C(CNC(=O)c1ccc(OC(F)F)cc1)NCC1(N2CCOCC2)CCCCC1 | -68.5% |
| O=C(O)C(=O)O.Oc1ccccc1CN1CCN(C(O)(c2ccccc2)c2ccccc2)CC1 | -46% |
| CN1CCN(C(=O)c2cc3ccccc3oc2=O)CC1 | 6.08% |
| CN1CCN(CCC(=O)N/N=C/c2cc([N+](=O)[O-])ccc2OC(F)F)CC1 | 1.78% |
| O=C(c1ccc(Cn2cc(Cl)c([N+](=O)[O-])n2)cc1)N1CCN(Cc2ccccc2)CC1 | -12.5% |
| CCn1c(SCC(=O)Nc2c(C#N)cnn2-c2ccccc2)nnc1-c1cccs1 | -13.6% |
| O=[N+]([O-])c1ccc(N2CCN(c3ccccc3O)CC2)c(Cl)c1 | 9.9% |
| CN(CC(=O)NCC1CCCCC1)CC(=O)Nc1ccccc1Br | -21.2% |
| O=C(NC1CCCCCC1)c1ccc2nc3cc(Cl)ccc3c(=O)n2c1 | 7.94% |
| O=C1CC2(CCN(C(=O)c3cccc([N+](=O)[O-])c3)CC2)Oc2ccccc21 | -75.7% |
| CCN1CCCC1CNC(=O)c1ccc2c(c1)NC(=O)/C(=C\c1ccc(C)cc1)S2 (stereo not drawn) | -42.4% |
| COc1ccc(Nc2cc(C(=O)NCCCN3CCN(C)CC3)c3ccccc3n2)cc1 | 2.72% |
| CCC(C)(C(=O)NC1CCCCC1)N(Cc1ccco1)C(=O)CC1NC(=O)NC1=O (stereo not drawn) | 5.88% |
| Cc1cc(C)cc(N(CC(=O)Nc2ccc(Br)cc2)S(=O)(=O)c2c(C)[nH]c(=O)[nH]c2=O)c1 | -76.4% |
| Cc1ccc(NS(=O)(=O)c2cccc(C(=O)NCC(c3ccc(F)cc3)N3CCOCC3)c2)cc1 (stereo not drawn) | -16.8% |
| Cn1c(=O)c2c(nc(CN3CCN(C(=O)c4ccco4)CC3)n2CCCc2ccccc2)n(C)c1=O | -68.5% |
| COc1cc2c3nnc(-c4ccc(F)cc4)c-3cn(Cc3cccc(F)c3)c2cc1OC | 29.7% |
| COc1ccc(/C=N/N2C(=O)C3C4C=CC(C4)C3C2=O)cc1[N+](=O)[O-] (stereo not drawn) | -6.14% |
| CCN1CCCC1Cn1cnc2c([nH]c3ccc(OC)cc32)c1=O (stereo not drawn) | -66.1% |
| CCN1/C(=C\C=C\C2=[N+](CC)c3ccccc3C2(C)C)C(C)(C)c2ccccc21.[O-][Cl+3]([O-])([O-])[O-] | -96.7% |

| Compound | hERG current change (%, negative = inhibition) at 10uM |
| --- | --- |
| Cc1cc(C)cc(N(C(=O)Cc2cccs2)C(C(=O)NC2CCCC2)c2ccc(C)o2)c1 (stereo not drawn) | 2.77% |
| Cc1ccccc1OCCCC(=O)Nc1ccc(Br)cc1 | 5.24% |
| C=CCOc1ccccc1CN1CCC(Oc2ccc(C(=O)N3CCCCC3)cc2)CC1 | -57.6% |
| Cc1ccc2c(c1)C1CN(C)CCC1N2C(=O)Cc1cccs1.Cl (stereo not drawn) | -46.9% |
| Cc1ccc(C(=O)Nc2ccc(Cl)cn2)cc1S(=O)(=O)N1CCOCC1 | -51.4% |
| CC(=O)Nc1ccc(NC(=O)CSc2nnnn2C2CCCCC2)cc1 | -8.79% |
| Cc1ccsc1C(=O)OCC(=O)NCCNC(=O)COC(=O)c1sccc1C | 15.7% |
| COc1cc(CN(C)CC2CCCN(CCc3ccc(F)cc3)C2)c(Cl)cc1O (stereo not drawn) | -30% |
| N#Cc1nc(-c2ccco2)oc1NCc1ccc(F)cc1 | -4.84% |
| CCn1cc(C(=O)NCc2ccco2)c(=O)c2cc(S(=O)(=O)N3CCc4ccccc4C3)ccc21 | -15.3% |
| CC(Oc1ccc(C#N)cc1)C(=O)NC1CCCC1 (stereo not drawn) | -12.9% |
| OC(CCN1CCOCC1)c1ccccc1 (stereo not drawn) | 4.54% |
| CC(=O)N1C2CCCCC2S[C@H]2CCCCC21 (stereo partly drawn) | 18.9% |
| CCC(=O)Nc1ccc(Cl)c(NC(=O)c2ccc([N+](=O)[O-])cc2)c1 | -5.07% |
| O=C(COC(=O)c1ccccc1NC(=O)c1ccco1)NC1CC1 | -19% |
| CCOc1ccc(N2CC(C(=O)NCc3ccc(F)cc3)CC2=O)cc1 (stereo not drawn) | -27.3% |
| CCOc1ccc(/C(O)=C2/C(=O)C(=O)N(CCN(C)C)C2c2ccccc2)cc1Cl (stereo not drawn) | -5.2% |
| COC(=O)c1ccc(-c2nc(CN3CCC(C(=O)N4CCOCC4)CC3)c(C)o2)cc1 | -7.65% |
| CCOc1ccc(C(=O)NCCN2CCCCC2)c(OCC)c1 | -23.1% |
| Cc1cc(S(=O)(=O)Nc2ccc3c(c2)COC3=O)ccc1F | 7.2% |
| COc1ccc(C)cc1S(=O)(=O)N(C)CC(=O)N1CCCC1 | 13.2% |
